# Laboratory results as given in PubChem BioAssay (NCI).
# The panel holds about 79,000 compounds, 15% with a hit somewhere; the sample as a whole holds those more often. Calls of active or inactive are those of the source. Cut-off read from the data, not from the text of the source: active = growth inhibition above about 70%; inactive = the rest.
# Assay: NCI Yeast Anticancer Drug Screen. Data for the sgs1 mgt1 strain (AID 161);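 note: 0% = growth of cultures given vehicle only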
# Conditions: S. cerevisiae sgs1 mgt1 strain, at 50.0 µM, active compounds read high
# Method in brief: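 Growth of a repair-deficient yeast mutant was monitored after compound treatment and expressed as inhibition relative to vehicle-treated cultures.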
row,SMILES,growth inhibition
1,CCCn1c(C)nc2c(N)cc(C)cc21,-6.05% (inactive)
2,CCOC(=O)Nc1cccc(Cl)c1,18.9% (inactive)
3,CCC[CH2][Ge]([CH2]CCC)([CH2]CCC)[n]1ccc2ccccc21,47% (inactive)
4,CC(C)C(C(=O)O)N(CC1(O)OCC(O)C(O)C1O)N=O (stereo not given),-2.85% (inactive)
5,COc1ccc(C2(C)OCCCC2([NH-])C[NH-])cc1.[Cl][Pt+2][Cl] (stereo not given),-2.95% (inactive)
6,CCCC#CCN(C(C)C)C(C)C,-6.35% (inactive)
7,Cc1ccc(SCC(CF)OCn2cc(F)c(=O)[nH]c2=O)cc1 (stereo not given),-12.2% (inactive)
8,Nc1nc(Cc2ccccc2)c(-c2ccccc2)c(-c2nc(N)nc(Cc3ccccc3)c2-c2ccccc2)n1,-26.4% (inactive)
9,O=C1Oc2ccccc2C(=O)Oc2ccccc2C(=O)Oc2ccccc2C(=O)Oc2ccccc21,-24.2% (inactive)
10,O=C1OI(=O)(O)c2ccccc21 (stereo not given),-7.5% (inactive)
11,O=C(COc1ccccc1)OC1CCCCC1C1CCCCC1 (stereo not given),4.05% (inactive)
12,O=C(O)c1ccc2sc3ccccc3c(=O)c2c1,33.3% (inactive)
13,COc1ccccc1NC(=O)C(/C=N/C(N)=S)=C(\C)O,-33.1% (inactive)
14,CCOC(=O)N[C@@H]1C(CC(=O)OC)O[C@H]2OC(C)(C)O[C@H]21 (stereo not given in full),10.4% (inactive)
15,CN1CCN(C(=O)/C(=C/c2ccccc2)NC(=O)c2ccccc2)CC1,8.05% (inactive)
16,CC(c1ccccc1)C(C)c1ccccc1 (stereo not given),-16.6% (inactive)
17,c1ccc(N=C2CCCCCC2)cc1,-5.8% (inactive)
18,CCCC(=O)C(C)(C)C,-35% (inactive)
19,C=CC(=O)OCCOCCOC,-2.35% (inactive)
20,CN(C)S(=O)(=O)C(C(N)=O)c1ccccc1 (stereo not given),19.4% (inactive)

row,SMILES,growth inhibition
1,O=c1oc2ccccc2c2ccccc12,-16.5% (inactive)
2,CS(=O)(=O)CCC(Nc1ccc([N+](=O)[O-])cc1[N+](=O)[O-])C(=O)O (stereo not given),22.1% (inactive)
3,NC(CSC(c1ccccc1)(c1ccccc1)c1ccc(C(=O)O)cc1)C(=O)O (stereo not given),18.5% (inactive)
4,Brc1cc(Br)c2c(c1)CN(C1CCCCC1)CO2 (tested in a mixture with another compound),-0.4% (inactive)
5,Cc1n(CC(=O)c2ccccc2)nc2sc(N)n[n+]12,-68% (inactive)
6,COc1ccc(NC(=O)C(=O)Cc2nc3ccc([N+](=O)[O-])cc3[nH]c2=O)c(OC)c1,-3.7% (inactive)
7,COC(=O)CCc1cc(=O)oc2c3c(cc(OC)c12)OC1OC(=O)CC31 (stereo not given),-19.1% (inactive)
8,O=C1C2C3(CCl)C1C23CCl (stereo not given),37.6% (inactive)
9,N#Cc1cn(Cc2ccccc2)c2ccccc2c1=O,3.95% (inactive)
10,O=[N+]([O-])c1cc(C(F)(F)F)ccc1F,-2.3% (inactive)
11,CCOC(=O)Cc1cccnc1N,-19.9% (inactive)
12,CN1CCCC2[C@@H]3CCC4=C(O)C(=O)CC[C@]4(C)C3CC[C@@]21C (stereo not given in full),-4% (inactive)
13,c1ccc(B2OCC(C3OB(c4ccccc4)OC4COB(c5ccccc5)OC43)O2)cc1 (stereo not given),-1.2% (inactive)
14,COc1ccc(/C=C2/SC(=Nc3ccccc3)N(NC(=O)Cc3ccccc3)C2=O)cc1,13.7% (inactive)
15,O=C(CC(=O)N(C(=O)/C=C\c1ccccc1)c1ccc(Cl)cc1)N1N=C(c2ccccc2)C(N=Nc2cccc([N+](=O)[O-])c2)C1=O (stereo not given),9.5% (inactive)
16,OCc1ccccc1O,-6.55% (inactive)
17,CCN(CC)CCSc1cc(C)c2ccc(N)nc2n1,6.6% (inactive)
18,CC(CN(C)C)C(=O)c1ccccc1C(=O)O (stereo not given),-36% (inactive)
19,CC(C)c1ccc(C(=O)OCCBr)cc1,16.2% (inactive)
20,O=C1/C(=C/c2ccccc2)CCCC/C1=C\c1ccccc1,40.5% (inactive)
